# Source: PubChem BioAssay (NCI)
# Compounds without any hit were thinned out: in the full panel of roughly 83,000, 20% have a hit.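 Cell lines were cultured in 96-well plates, exposed to a single compound concentration, and assessed for percent growth 48 hours later.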 A number with no mark means an inactive call. Active and inactive are the calls of the source. Rule for the calls: active = growth percent below 10; inactive = the rest.
# Assays:
# Test in all cases: NCI-60 one-dose screen, 48 h (100 = growth as untreated, 0 = no growth, -100 = all killed)
# NCI-H226 lung = settings: 10 µM unless noted
# NCI-H322M lung = settings: 10 µM unless noted
# HOP-62 NSCLC = settings: 10 µM unless noted
# NCI-H460 lung = settings: 10 µM unless noted
# HOP-92 NSCLC = settings: 10 µM unless noted
# NCI-H522 lung = settings: 10 µM unless noted
# A549/ATCC NSCLC = settings: 10 µM unless noted
# 786-0 renal = settings: 10 µM unless noted
# DU-145 prostate = settings: 10 µM unless noted
# K-562 leukemia = settings: 10 µM unless noted
# MALME-3M melanoma = settings: 10 µM unless noted
# MDA-MB-231 breast = settings: 10 µM unless noted
# RXF 393 renal = settings: 10 µM unless noted
# SF-268 CNS = settings: 10 µM unless noted
# SF-295 CNS = settings: 10 µM unless noted
# SF-539 CNS = settings: 10 µM unless noted
# UACC-257 melanoma = settings: 10 µM
# M14 melanoma = settings: 10 µM unless noted
# COLO 205 colon = settings: 10 µM unless noted
SMILES,growth (NCI-H226 lung),growth (NCI-H322M lung),growth (HOP-62 NSCLC),growth (NCI-H460 lung),growth (HOP-92 NSCLC),growth (NCI-H522 lung),growth (A549/ATCC NSCLC),growth (786-0 renal),growth (DU-145 prostate),growth (K-562 leukemia),growth (MALME-3M melanoma),growth (MDA-MB-231 breast),growth (RXF 393 renal),growth (SF-268 CNS),growth (SF-295 CNS),growth (SF-539 CNS),growth (UACC-257 melanoma),growth (M14 melanoma),growth (COLO 205 colon)
CCN(C(=O)c1cc2ccccc2[nH]1)[C@H]1CCC[C@@H](NCc2ccc(OC)cc2)C1,107%,76.1%,86.2%,103%,81%,95.6%,98.7%,97%,95.6%,76.6%,92.3%,90.4%,86%,89.8%,99.2%,104%,112%,98.2%,–
COc1ccc(/C=C/C(=O)c2ccc(B(O)O)cc2)cc1O,92.5%,96.3%,89.8%,73.2%,52.4%,85.6%,66.3%,84.9%,75.6%,24.6%,–,90.8%,81.4%,81.6%,98.5%,71.3%,94.3%,74.1%,101%
CC1Cc2c(N(C)C)ncnc2N(C)c2ccc(Cl)cc21 (centres undefined),85.6%,73.2%,41.9%,14.5%,58%,13.4%,55.8%,31.1%,52.4%,14.3%,51.4%,55%,42.6%,44.5%,3.45% (active),4.81% (active),–,22.2%,36%
C/C(=N\NC(=O)CC#N)c1cc2cc(Cl)ccc2o1,94.6%,97.2%,92.8%,94.2%,-13.3% (active),84.4%,111%,105%,103%,96.6%,102%,93.9%,–,102%,99.7%,82.9%,–,104%,99.7%
Cc1oc2nc[nH]c(=O)c2c1C(=O)/C=C/c1ccc(Cl)cc1,–,45.2%,6.15% (active),21%,-4.23% (active),17.5%,31.7%,29.7%,6.76% (active),-63.2% (active),71%,22.3%,–,50.1%,77%,14.5%,–,82.3%,70.8%
COc1ccc(Cl)cc1NC(N)=S,107%,108%,110%,109%,92.2%,80.7%,103%,102%,108%,104%,104%,104%,112%,99.5%,106%,99.8%,–,105%,127%
Nc1cccc2c1CN(C1CCC(=O)NC1=O)C2=O (centres undefined),108%,111%,106%,102%,22.6%,56%,106%,107%,107%,132%,119%,107%,-17.4% (active),102%,116%,94.7%,–,101%,111%
COc1ccc(-c2nc(-c3nc4ccc(F)cc4[nH]3)cc3c2[nH]c2ccccc23)cc1,70.6%,19%,48.7%,10.5%,31.8%,44.4%,14.3%,63.2%,25.6%,20.3%,39.1%,43.6%,56.5%,41.3%,55.5%,69.1%,9.58% (active),36%,44.1%
FC(F)(F)c1cccc(-n2nnc3cnc(Nc4ccc(N5CCCCC5)cc4)nc32)c1,92.4%,90.7%,98.1%,12.6%,110%,2.95% (active),20.9%,25.3%,57.6%,67.3%,41.6%,58.7%,–,55.5%,93.6%,90.7%,63.4%,33.8%,77.2%
ClC1=C(Cl)C(Cl)=C(Cl)C1=Cc1ccc(Cl)cc1Cl,-33.9% (active),11.3%,10.9%,-16.3% (active),-81% (active),-22.8% (active),-38.4% (active),-40.3% (active),-5.47% (active),0.397% (active),-30.8% (active),-10.8% (active),-94.8% (active),-43.4% (active),-16.6% (active),-30% (active),–,-30.1% (active),-34.1% (active)
COc1ccc(C2CC(c3cccs3)=NN2c2ccc(S(=O)(=O)NC(=O)NCc3cccc(OC)c3)cc2)cc1 (centres undefined),110%,102%,81%,109%,87.1%,87.3%,5.45% (active),101%,106%,111%,31.2%,113%,–,97.9%,105%,104%,30%,52.1%,-63.5% (active)
C=CC(=O)N[C@H](/C=C/C(=O)OCC)Cc1ccc(-c2cc(Cl)cc(Cl)c2)cc1,68.9%,92.9%,88.4%,98.7%,73.7%,51.1%,76.4%,96%,91.1%,89.4%,87.6%,72.9%,–,84.7%,83.1%,99.9%,–,–,95.8%
CCN(CC)P(=O)(N(CC)CC)N(CCCSC/C=C(\C)CC/C=C(\C)CCC=C(C)C)CCCN1CCN(C)CC1,96.9%,108%,106%,101%,82.4%,91.6%,87.6%,101%,106%,71.8%,98.7%,111%,91.3%,102%,96.4%,106%,110%,–,105%
NCCSC(c1ccccc1)(c1ccccc1)c1ccccc1,68.6%,29.5%,–,7.06% (active),-2.14% (active),-20.7% (active),–,37.9%,-1.74% (active),3.65% (active),27.5%,-24.2% (active),-7.93% (active),27.4%,-45.9% (active),-46.1% (active),47.7%,-9.88% (active),-42.8% (active)
COc1cccc2cc(-c3cc4ccccc4[nH]3)c(=NC(=O)c3ccc(Cl)cc3)oc12,83.2%,93.3%,57.7%,85.3%,-0.489% (active),9.69% (active),65.5%,69.5%,85.5%,39.7%,58.5%,54.3%,–,53.5%,67.3%,58.2%,–,-28.9% (active),100%
CCC(c1ccc(OC)cc1)C(CC)c1ccc(OCC[N+](C)(C)C)cc1 (centres undefined),49.8%,89.6%,73.9%,59%,9.93% (active),35%,74.3%,88%,91.9%,24.7%,58%,–,99.6%,40.8%,78.6%,41.9%,–,64%,-74.7% (active)
COc1cc(/C=C/C(=O)c2ccc(NC(=O)CN3CCN(c4cc5c(cc4F)c(=O)c(C(=O)O)cn5C4CC4)CC3)cc2)cc(OC)c1OC,-9.81% (active),-7.05% (active),4.38% (active),-20% (active),-1.75% (active),-71.5% (active),-19.2% (active),-67.8% (active),2.17% (active),1.66% (active),31.4%,27.6%,-87.6% (active),-1.11% (active),-27.2% (active),-15.7% (active),30.8%,-14.1% (active),-12.8% (active)
CC(=O)n1cc([C@H]2CC[C@H](c3cn(C(C)=O)c4ccccc34)c3c2[nH]c2ccccc32)c2ccccc21,89.4%,77.6%,70.7%,90.4%,85.3%,65.1%,70%,93.5%,93.2%,69.9%,91.4%,70.8%,96.5%,76.9%,80%,92.7%,89.5%,79.1%,94.5%
